Source: the supplement of paper PMC6555819

The sequences below were run on FXR:RXRa (NR concentration 270 nM, RXRa partner concentration 90 nM) (assay: PBM binding z-score (relative to random genomic background probes); higher = stronger binding; sequences stand for … in GC…GCGATTGACAGCGTAGAATGAAGG).
How it was run: (§1)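 Regression normalization was applied to scanned fluorescence from custom Agilent 4×180K protein-binding microarrays. Before scanning, arrays were incubated 1 h with ligand-free nuclear receptor dimers, and binding was detected with antibodies against each partner (one per run). Binding z-scores use the random background probes as reference.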

Sequence	PBM binding z-score
CAAACTAGCTCAAAGGTCAAAGTCGAGCCAACCA	5.95
GGAACGAGGGCAAGTCGATAGCAGAGTTTGATGG	0.383
CAGCGTAGGTCAGGGCCAGTATAGGAGGAACGTT	1.79
TATTGTAGATCAACAGGAGGTTAAGAAAGATCGA	0.217
CAGCCTAGGTCAGGGCCAATATAGGAGGAACGTT	1.73
CTCGAAAAGTCGTGCTCAGGTGAGTATACCAAAC	0.362
GCGATTGGGGCAAAGCAGGTTACCATAAGGTTGG	0.351
TCGTGTAGATCAACAGGAGGTTAAGAAAGATCGA	-0.127
CCTATTAGTTTACCATAAGGGCAACCGAAGCTCG	0.454
GCTAGTCGGTCAGTAAAAGGTCACACACCGGTCG	4.06
TCTATTAGTTGAACGGCAACCGACGAGTCCGTTT	0.294
ATCTCTAAGTAACAAGTTCAGTGAAAGAGAGGAC	0.888
GCTAGTTGGTCAGTAAAAGGTCCCACACCGGTCG	-0.338
TCATATAGGTAAACGGTGAAAGTCGGTGTGGTAA	0.188
ACTAGTTGGTCAGCTGAGGTCACATACAATTCGG	2.13
CGTCCAAGGTCATAGGAGGTCAGTGAGGACAGAT	7.69
TCATATAGGTAAATGCTAGGTGAAAGTGCGATCT	1.14
TCCAGTAGGTTAGGGGCATTCAGAATGGCGTCGA	0.986
CTCGAAAGGTCGTGCTCAGGTGAGTAGACCAAAC	5.65
CCTAGTAGGTCAGGAGGTCACACACCGGATATGA	5.48

Sequence	PBM binding z-score
CAAACTAGGTCACGAAAGTTCAAAGTCGAATGAC	6.48
TCTTGTAGATCAAGGGTTAAGAAAGCCGAAGCCT	0.439
TTACCAAGATGAGCTGAGGTCGTTGATCCAACTC	0.71
CCTTACGGGTCAAGGTTATAGCGCGGGTGGTACG	5.55
TAGTCTAGGTCATGGGCCAGTATACCACGCGAAC	4.42
ATCTCTAGGTAAAAGTTCAGTCAATCCCGAGGAT	0.989
AGTCAAAGTTCACTAGGGAACGTAAGATTCAGCT	5.18
CGTCCAAGGTCATAGAAGGTCAGTGAAGACAGAT	7.45
CCAGACAGGTGACAGGTAACTCAGTCTGGTACGC	-0.312
CTCGAAAGGTCGTGCTCACGTGAGTATACCAAAC	5.21
TTACCAAGGTGAGCAGAGGTCGTTGATCCAACTC	1.14
ATGTCTAGGTAAAGTTCAGTGAAAGATCGATAGA	1.21
CCGACTGGGGCACAAAGGTTACCATACCATCCGG	0.682
TATACAGGGTCAAAGGCCAGCGTACGAATGTCGA	7.47
CCTACTGGGCAATTCAGAGGTCATTGATCATATG	2.49
ACTATTAGTTGACTTGGGGCAACCGATACGACGC	0.435
CCGACTTGGGCAGAAAGGTTACCATACCATCCGG	0.0234
GCTAGCACGCCATTTGGGTCACTCAATGACGGGC	-0.103
TCGAGTAGGTTAGGGGCATTCAAAATGGCGTCGA	0.3
CCTCGGAGGACAGAAGGTCAGAGCCGTCCGCTTT	1.62

The sequences below were run on LXRa:RXRa (NR concentration 270 nM, RXRa partner concentration 90 nM) in the same assay as above.
How it was run: as §1

Sequence	PBM binding z-score
CAAACTAGCTCAAAGGTCAAAGTCGAGCCAACCA	5.85
GGAACGAGGGCAAGTCGATAGCAGAGTTTGATGG	0.00226
CAGCGTAGGTCAGGGCCAGTATAGGAGGAACGTT	1.23
TATTGTAGATCAACAGGAGGTTAAGAAAGATCGA	1.55
CAGCCTAGGTCAGGGCCAATATAGGAGGAACGTT	0.833
CTCGAAAAGTCGTGCTCAGGTGAGTATACCAAAC	0.378
GCGATTGGGGCAAAGCAGGTTACCATAAGGTTGG	0.0851
TCGTGTAGATCAACAGGAGGTTAAGAAAGATCGA	1.13
CCTATTAGTTTACCATAAGGGCAACCGAAGCTCG	0.693
GCTAGTCGGTCAGTAAAAGGTCACACACCGGTCG	4.97
TCTATTAGTTGAACGGCAACCGACGAGTCCGTTT	0.618
ATCTCTAAGTAACAAGTTCAGTGAAAGAGAGGAC	0.954
GCTAGTTGGTCAGTAAAAGGTCCCACACCGGTCG	-0.272
TCATATAGGTAAACGGTGAAAGTCGGTGTGGTAA	0.878
ACTAGTTGGTCAGCTGAGGTCACATACAATTCGG	2.95
CGTCCAAGGTCATAGGAGGTCAGTGAGGACAGAT	7.5
TCATATAGGTAAATGCTAGGTGAAAGTGCGATCT	1.17
TCCAGTAGGTTAGGGGCATTCAGAATGGCGTCGA	0.635
CTCGAAAGGTCGTGCTCAGGTGAGTAGACCAAAC	3.86
CCTAGTAGGTCAGGAGGTCACACACCGGATATGA	4.97

Sequence	PBM binding z-score
CAAACTAGGTCACGAAAGTTCAAAGTCGAATGAC	7.84
TCTTGTAGATCAAGGGTTAAGAAAGCCGAAGCCT	0.813
TTACCAAGATGAGCTGAGGTCGTTGATCCAACTC	0.408
CCTTACGGGTCAAGGTTATAGCGCGGGTGGTACG	3.66
TAGTCTAGGTCATGGGCCAGTATACCACGCGAAC	3.68
ATCTCTAGGTAAAAGTTCAGTCAATCCCGAGGAT	1.98
AGTCAAAGTTCACTAGGGAACGTAAGATTCAGCT	5.47
CGTCCAAGGTCATAGAAGGTCAGTGAAGACAGAT	7.22
CCAGACAGGTGACAGGTAACTCAGTCTGGTACGC	-0.0899
CTCGAAAGGTCGTGCTCACGTGAGTATACCAAAC	3.95
TTACCAAGGTGAGCAGAGGTCGTTGATCCAACTC	1.86
ATGTCTAGGTAAAGTTCAGTGAAAGATCGATAGA	1.74
CCGACTGGGGCACAAAGGTTACCATACCATCCGG	0.574
TATACAGGGTCAAAGGCCAGCGTACGAATGTCGA	6.28
CCTACTGGGCAATTCAGAGGTCATTGATCATATG	4.41
ACTATTAGTTGACTTGGGGCAACCGATACGACGC	0.287
CCGACTTGGGCAGAAAGGTTACCATACCATCCGG	0.228
GCTAGCACGCCATTTGGGTCACTCAATGACGGGC	-0.15
TCGAGTAGGTTAGGGGCATTCAAAATGGCGTCGA	0.524
CCTCGGAGGACAGAAGGTCAGAGCCGTCCGCTTT	1.72
